What all share (parameters): species or system human, MV4-11 + K-562 + COLO205 + SK-N-BE2 + OVCAR-8
The test system of experiment [1] is IRAK3. To be noted: read-out: apparent Kd, compound concentrations: 100 nM and 1000 nM (sheet 'Samples'), n = 1.
The subject of experiment [2] is TGFBR2. The following applies: read-out: apparent Kd, n = 1.
Experiment [3] has as its system PIK3CG. The following applies: read-out: apparent Kd, compound concentrations: 100 nM and 1000 nM (sheet 'Samples'), n = 1.
Experiment [4] concerns AXL. The following applies: read-out: apparent Kd, compound concentrations: 100 nM and 1000 nM (sheet 'Samples'), n = 1.
In experiment [5] the test system is CDC42BPA. The following applies: read-out: apparent Kd, n = 1.
The test system of experiment [6] is CDC42BPG. To be noted: read-out: apparent Kd, n = 1.
Experiment [7] relates to CDK2. To be noted: read-out: apparent Kd, n = 1.
The test system of experiment [8] is LYN. The following applies: read-out: apparent Kd; compound concentrations: 100 nM and 1000 nM (sheet 'Samples'), CATDS: 7.0851480794777598E-3; n = 1.
Experiment [9] deals with PDGFRB. The following applies: read-out: apparent Kd, compound concentrations: 100 nM and 1000 nM (sheet 'Samples'), n = 1.
The test system of experiment [10] is ROCK1. The following applies: read-out: apparent Kd, n = 1.
The test system of experiment [11] is CDK9. The following applies: read-out: apparent Kd, n = 1.
Experiment [12] relates to ICK. The following applies: read-out: apparent Kd, n = 1.
For experiment [13], the system named is PRKG1. The following applies: read-out: apparent Kd, n = 1.
In experiment [14] the test system is MTOR. To be noted: read-out: apparent Kd, compound concentrations: 100 nM and 1000 nM (sheet 'Samples'), n = 1.
Experiment [15] concerns EPHA1. The following applies: read-out: apparent Kd; compound concentrations: 100 nM and 1000 nM (sheet 'Samples'), CATDS: 3.2414414086750797E-2; n = 1.
The mark [16] stands for this setting: compound concentrations:100 nM and 1000 nM (sheet 'Samples').

Where two headings read alike, the source gives them in different places.

Take `Cc1n[nH]c2cc(Nc3ccnc(Nc4cccc(CN5CCOCC5)c4)n3)ccc12` [GW682569X]: the potency estimated from few doses in [1] (CATDS: 0.17881857649065999) is 348 nM; in experiment [2] (compound concentrations: 100 nM and 1000 nM (sheet 'Samples'), CATDS: 0.113560287008428), 891 nM.

With `O=C1N=C(NCc2cccs2)O/C1=C\c1ccc2ncccc2c1` [RO4624208-000], in experiment [3] (CATDS: 5.5474832594148302E-2), the potency estimated from few doses is 936 nM.

With `COC(=O)c1cccc(NC(=O)NC2CCN(c3ccnc(Nc4cc(OC)c(OC)c(OC)c4)n3)C2)c1` (stereo not drawn) [GSK1379767A], in experiment [1] (CATDS: 0.12620401960154601), the potency estimated from few doses was 1050 nM.

Turning to `O=C(O)C(F)(F)F.O=C(O)C(F)(F)F.O=c1[nH]ccc2nc(N[C@@H]3CCCNC3)nc(Nc3ccc(S(=O)(=O)N4CCOCC4)cc3)c12.O=c1[nH]ccc2nc(N[C@@H]3CCCNC3)nc(Nc3ccc(S(=O)(=O)N4CCOCC4)cc3)c12` [GSK2177277A], the potency estimated from few doses in experiment [4] (CATDS: 1.0312125146775999E-2) was 251 nM; in [5] (compound concentrations: 100 nM and 1000 nM (sheet 'Samples'), CATDS: 6.6693958930569E-3), 1260 nM; in [6] (compound concentrations: 100 nM and 1000 nM (sheet 'Samples'), CATDS: 1.3688403769646499E-2) it was 119 nM; in [7] (compound concentrations: 100 nM and 1000 nM (sheet 'Samples'), CATDS: 8.3972230361842193E-3), 481 nM; in experiment [8], 942 nM; in [9] (CATDS: 3.6594692875912202E-2), 18.3 nM. For the same molecule, the potency estimated from few doses in [3] (CATDS: 7.6571772064284397E-3) is 679 nM; in [10] (compound concentrations: 100 nM and 1000 nM (sheet 'Samples'), CATDS: 7.59809178232565E-3), 700 nM.

For `CN[C@H](C#Cc1c(F)ccc2c1/C(=C/c1[nH]ccc1OC)C(=O)N2)CO.Cl` [RO0283049-001], in [7] (compound concentrations: 100 nM and 1000 nM (sheet 'Samples'), CATDS: 2.1826327845386101E-2), the potency estimated from few doses is 1310 nM.

With `O=C1N=C(N[C@H](CO)c2ccccc2)S/C1=C\c1ccc2ncccc2c1` [RO4554339-000], the potency estimated from few doses in experiment [5] (compound concentrations: 100 nM and 1000 nM (sheet 'Samples'), CATDS: 8.0851127030257999E-2) is 2180 nM.

Turning to `CNCC1CCn2c(c(C3=C(c4cn(C)c5ccccc45)C(=O)NC3=O)c3ccccc32)C1` (stereo not drawn) [RO0318676-000], the potency estimated from few doses in experiment [7] (compound concentrations: 100 nM and 1000 nM (sheet 'Samples'), CATDS: 2.9072745389082302E-2) was 1540 nM.

Regarding `NS(=O)(=O)c1ccc(NC=C2C(=O)Nc3ccc4ncsc4c32)cc1` [GW589933X], the potency estimated from few doses was 65.8 nM in experiment [7] (compound concentrations: 100 nM and 1000 nM (sheet 'Samples'), CATDS: 6.9687110689249002E-2); 414 nM in [11] (compound concentrations: 100 nM and 1000 nM (sheet 'Samples'), CATDS: 2.7445436907685701E-2); 1050 nM in [12] (compound concentrations: 100 nM and 1000 nM (sheet 'Samples'), CATDS: 1.95269690039667E-2); 826 nM in experiment [9] (CATDS: 2.1122847549312301E-2).

Consider `CC(C)(CO)CNC(=O)c1ccc2c(c1)/C(=N/Nc1ccc(S(N)(=O)=O)cc1)C(=O)N2` [GW301784X], for which the potency estimated from few doses is 87.1 nM in experiment [7] (setting [16]), 1680 nM in [12] (setting [16]) and 822 nM in [2] (setting [16]).

For `O=C1N=C(NCc2ccccc2Br)S/C1=C\c1ccc2ncccc2c1` [RO4506918-000], the potency estimated from few doses in experiment [6] (compound concentrations: 100 nM and 1000 nM (sheet 'Samples'), CATDS: 7.9298685313138301E-2) is 1370 nM.

On to `NS(=O)(=O)c1ccc(N/C=C2\C(=O)Nc3ccc4ncsc4c32)cc1` [GW297361X], for which the potency estimated from few doses was 232 nM in experiment [7] (compound concentrations: 100 nM and 1000 nM (sheet 'Samples'), CATDS: 7.9429171662671896E-2); 1040 nM in experiment [11] (compound concentrations: 100 nM and 1000 nM (sheet 'Samples'), CATDS: 3.67324795233104E-2).

Take `COc1cc[nH]c1/C=C1\C(=O)Nc2ccc([N+](=O)[O-])c(N3CC[C@@H](O)C3)c21` [RO0504985-000]: the potency estimated from few doses is 1280 nM in experiment [7] (compound concentrations: 100 nM and 1000 nM (sheet 'Samples'), CATDS: 3.3217097054667903E-2); 1620 nM in experiment [11] (compound concentrations: 100 nM and 1000 nM (sheet 'Samples'), CATDS: 3.1258790077652497E-2); 47 nM in experiment [12] (compound concentrations: 100 nM and 1000 nM (sheet 'Samples'), CATDS: 0.118189348894571); 1640 nM in experiment [9] (CATDS: 3.1166812666601599E-2); 1410 nM in experiment [2] (compound concentrations: 100 nM and 1000 nM (sheet 'Samples'), CATDS: 3.2384825488945002E-2).

On to `COc1cc2ncn(-c3cc(OCc4ccccc4S(C)(=O)=O)c(C#N)s3)c2cc1OC` [GSK319347A], for which the potency estimated from few doses in [4] (CATDS: 9.0934128648907098E-2) is 1240 nM.

As for `NS(=O)(=O)c1ccc(N/N=C2\C(=O)Nc3ccc(-c4cnco4)cc32)cc1` [GW276655_KCGS], the figures for the potency estimated from few doses in experiment [7] (setting [16]) and in experiment [12] (setting [16]) were 983 nM and 1770 nM, respectively.

`COc1cc[nH]c1/C=C1\C(=O)Nc2ccc(F)c(C#C[C@@H](O)[C@@H](N)[C@@H](C)O)c21` [RO0283120-000]: the figures for the potency estimated from few doses in [11] (setting [16]) and in [2] (setting [16]) were 1130 nM and 1600 nM, respectively.

Consider `CC(C)N1CC(=O)N(C)c2cnc(Nc3cccc(S(=O)(=O)CCN4CCOCC4)c3)nc21` [BI00009348], for which, in experiment [3] (CATDS: 0.22323444695651501), the potency estimated from few doses is 109 nM.

Consider `Cl.Cl.NC[C@H](CC1CCCCC1)NC(=O)c1ccc(-c2ccnc3[nH]ccc23)s1.NC[C@H](CC1CCCCC1)NC(=O)c1ccc(-c2ccnc3[nH]ccc23)s1` [GSK1581428A], for which the potency estimated from few doses in experiment [5] (setting [16]) is 28.9 nM; in experiment [13] (setting [16]) it was 41.4 nM; in experiment [10] (setting [16]), 29.2 nM.

In the case of `Cn1cc(C2=C(c3ccc(OC[C@@H](O)CO)cc3)C(=O)NC2=O)c2ccccc21` [RO3208546-000], in [14] (CATDS: 4.7243035246753197E-2), the potency estimated from few doses was 730 nM.

As for `Cl.Cl.NCC(NC(=O)c1cc(-c2ccnc3[nH]ccc23)cs1)c1ccccc1.NCC(NC(=O)c1cc(-c2ccnc3[nH]ccc23)cs1)c1ccccc1` (stereo not drawn) [GSK1229959A], the potency estimated from few doses is 15.3 nM in experiment [5] (compound concentrations: 100 nM and 1000 nM (sheet 'Samples'), CATDS: 7.2504197887005906E-2); 8.8 nM in experiment [6] (compound concentrations: 100 nM and 1000 nM (sheet 'Samples'), CATDS: 9.9615433098280207E-2); 801 nM in [11] (compound concentrations: 100 nM and 1000 nM (sheet 'Samples'), CATDS: 1.9893156316103101E-2); 9.7 nM in experiment [13] (compound concentrations: 100 nM and 1000 nM (sheet 'Samples'), CATDS: 9.38640843647673E-2); 7.53 nM in experiment [10] (compound concentrations: 100 nM and 1000 nM (sheet 'Samples'), CATDS: 0.109953475811368).

On to `CCn1c(-c2nonc2N)nc2cncc(C(=O)N3CC[C@H](N)C3)c21.Cl` [SB-772077-B], for which the potency estimated from few doses in [5] (setting [16]) is 1170 nM; in experiment [13] (setting [16]), 95.9 nM.

Regarding `NS(=O)(=O)c1ccc(N/N=C2\C(=O)Nc3ccc4ncccc4c32)cc1` [GW305178X], the potency estimated from few doses in [7] (compound concentrations: 100 nM and 1000 nM (sheet 'Samples'), CATDS: 0.10178285521581799) is 134 nM; in experiment [11] (compound concentrations: 100 nM and 1000 nM (sheet 'Samples'), CATDS: 4.6560668202509002E-2), 1210 nM.

For the molecule `NS(=O)(=O)c1cccc(-c2ccc3c(NC(=O)C4CC4)n[nH]c3c2)c1` [SB-741905], the potency estimated from few doses in experiment [14] (CATDS: 0.166958544620607) was 626 nM.

As for `CCn1c(-c2nonc2N)nc2cncc(Br)c21` [SB-738004], the potency estimated from few doses was 2130 nM in experiment [5] (setting [16]), 1120 nM in [11] (setting [16]) and 181 nM in [10] (setting [16]).

For `Cc1occc1-c1nc(N)c(OC[C@@H](N)Cc2c[nH]c3ccccc23)cc1-c1cc2c(C)n[nH]c2cn1` [GSK1660450B], the potency estimated from few doses is 34.6 nM in experiment [5] (setting [16]) and 65.4 nM in [6] (setting [16]).

As for `Cl.Nc1nc(-c2ccc3c(c2)C(=Cc2cc(Br)c(O)c(Br)c2)C(=O)N3)cs1` [GW407323A], the potency estimated from few doses in experiment [7] (compound concentrations: 100 nM and 1000 nM (sheet 'Samples'), CATDS: 3.5649543484101501E-2) is 720 nM.

In the case of `Cl.Cl.NCC(NCc1ccc(-c2ccnc3[nH]ccc23)s1)c1ccccc1.NCC(NCc1ccc(-c2ccnc3[nH]ccc23)s1)c1ccccc1` (stereo not drawn) [GSK1321565A], the potency estimated from few doses in experiment [13] (setting [16]) was 1060 nM.

For `O=C1N=C(NCCc2ccccc2Cl)S/C1=C\c1ccc2ncccc2c1` [RO4498484-000], the potency estimated from few doses in experiment [5] (compound concentrations: 100 nM and 1000 nM (sheet 'Samples'), CATDS: 5.5434431749678797E-2) is 2450 nM.

As to `Cc1cc(NC(=O)c2cccc(NC(=O)/C=C/CN(C)C)c2)ccc1Nc1nccc(-c2cccnc2)n1` [JNK-IN-7], in [12] (setting [16]), the potency estimated from few doses was 1290 nM.

Consider `CCC(CC)(CC)n1cnc2c(N)ncnc21` [SKF-97620], for which the potency estimated from few doses is 828 nM in experiment [15]; 220 nM in experiment [14] (CATDS: 6.0851943016667201E-2); 658 nM in experiment [3] (CATDS: 3.56480592193908E-2); 1780 nM in [10] (compound concentrations: 100 nM and 1000 nM (sheet 'Samples'), CATDS: 2.49048423205754E-2).

Values taken from publication PMC11062922 (Nature Chemical Biology, 2023).
